High-throughput results: PubChem, Broad Institute
These entries were drawn from the full list.
aSyn UTR act = Activators working through SNCA 5'UTR binding (MLPCN) | alpha-synuclein 5'UTR reporter, activators screen | activity score, % (tested at 7.5 µM), hits read low | 300,000 compounds, 7.1% hits; in the data active = activity score below about -60%
Starred values were filed as active, the others as inactive.

SMILES	aSyn UTR act
COc1cccc(CNc2ccccn2)c1O	-100*
CCC1CCCCN1C(=O)CSc1nnc(-c2cccs2)o1 (stereo not drawn)	-74*
CC(=O)N1CCN(c2nc3ccc(Br)cc3s2)CC1	-158*
Nc1ncccc1OCc1ccc(Cl)c(Cl)c1	-149*
FC(F)(F)c1nc2ccccc2n2c(-c3ccc(Cl)cc3)nnc12	108
Cc1ccc(C(=O)Nc2nnc(SCC(=O)N3CCCc4ccccc43)s2)cc1	74
CCC(C)c1ccc(NC(=S)NN2CCOCC2)cc1 (stereo not drawn)	-99*
CCCC(=O)N1CCCC(C(=O)c2cccc(OC(C)C)c2)C1 (stereo not drawn)	-80*
Cc1nn(-c2ccccc2)c(C)c1C(=O)Oc1ccccc1	-115*
COc1ccc(NC(=O)Nc2ccc3c(c2)OCO3)c(C)c1	-81*
CSCCC(=O)Nc1ccc(C(C)=O)cc1	-143*
COc1ccc2cc3c(N)c(C(=O)NCc4ccco4)sc3nc2c1	-192*
Oc1csc(Cc2nc(-c3ccc(Br)cc3)cs2)n1	-291*
O=C(Nc1ccccc1O)c1ccc(C(=O)c2ccccc2)o1	-96*
CCN1C(=O)c2cccc3c(NC(=O)c4ccc5c(c4)OCCO5)ccc1c23	-79*
CN1CCCC1CCNc1ccc2c(=O)c3ccccc3oc2c1 (stereo not drawn)	-130*
Cc1cccc2c1-c1sc(C(=O)Nc3cccc([N+](=O)[O-])c3C)cc1CO2	-73*
CN(C)S(=O)(=O)c1ccc(C(=O)NCCOc2ccc(F)cc2)cc1	-99*
COc1ccc(/C=C/C(=O)Oc2cccc(/C=N/NC(=O)Cc3ccc(Br)cc3)c2)cc1	-80*
CCOC(=O)c1sc(NC(=O)c2ccc(C)s2)cc1C	-170*
Cc1ccc(NC(=O)NCCCN2CCCC2=O)cc1Cl	-66*
COc1ccc(C)cc1NC(=O)CNC(c1ccccc1)c1ccc(C)cc1 (stereo not drawn)	103
Cc1cc(C)c2nc(N3CCCC(C(=O)NCCCN4CCOCC4)C3)sc2c1 (stereo not drawn)	-77*
CCOC(=O)C1(CCCc2ccccc2)CCN(Cc2cnc(C)s2)CC1	-63*
Cc1ccc(-n2nc3c(n2)/C(=N/O)CC/C3=N\O)cc1	-89*
SMILES	aSyn UTR act
Cc1cc(C(=O)CSc2nc3ccccc3c(=O)[nH]2)c(C)n1CC1CCCO1 (stereo not drawn)	-115*
CCN1CCN(c2cc(C)c3cc(NC(=O)CCC(=O)N4CCN(c5ccccc5OC)CC4)ccc3n2)CC1	-62*
CCCN1CCN(C(=O)c2cc(COc3ccc(F)c(F)c3)on2)CC1	-74*
COc1ccccc1C(=O)Nc1nc2cc3c(cc2s1)OCCO3	-64*
O=C(Nc1ccc([N+](=O)[O-])cn1)c1ccc2c(c1)OCO2	-91*
Nc1ccc2nc(-c3cccs3)[nH]c2c1	-156*
Cc1ccc2oc(-c3cccc(NC(=O)Cc4cccs4)c3)nc2c1	-71*
O=C(Nc1ccc2c(c1)ncn2-c1ccccc1)c1ccco1	-131*
Cc1c(Cl)cccc1NC(=O)c1cc(C2CC2)on1	-207*
COc1cc(C)ccc1OCc1cc(C(=O)NC(C)Cn2cncn2)no1 (stereo not drawn)	-155*
CCOc1ccc(-c2cn(-c3cccc(SC)c3)c(=O)[nH]2)cc1	-72*
CSc1cccc(NC(=O)/C=C/c2cccc(Cl)c2)c1	-218*
S=C(Nc1ccccc1)N1N=CCC1c1ccccc1 (stereo not drawn)	-153*
Cc1cccc(N=Nc2c(C)nn(-c3ccccc3)c2N)c1C	-124*
Cc1ccc(-c2noc(CN3CCOCC3)n2)cc1	-87*
COc1ccc(/C=C/c2cc(-c3ccc(C)cc3)o[n+]2C)cc1	89
COC(=O)c1sccc1NC(=O)/C=C/c1c(Cl)cccc1Cl	-139*
O=C(/C=C/c1ccc(Br)o1)Nc1nccs1	-149*
COc1ccc(NC(=O)c2ccc3c(c2)OCCO3)cc1OC	-104*
COc1ccc(/C=N/Nc2ccc(C(=O)O)cc2)c(OC)c1OC	-118*
Cc1ccc(OCC(=O)N2CCc3ccccc32)cc1	-121*
O=S(=O)(Nc1ccc(-c2cn3ccsc3n2)cc1)c1ccc2c(c1)OCCO2	-67*
CCOC(=O)CSC1=C(C#N)C(c2ccc(C)o2)CC(=O)N1 (stereo not drawn)	78
CCOc1ccc(N=C(/C(C(=O)C(=O)N2CCOCC2)=C(/O)c2ccccc2)c2ccccc2)cc1	-203*
CN(Cc1nc(-c2cccs2)no1)CC(O)c1ccccc1 (stereo not drawn)	-62*
SMILES	aSyn UTR act
Cc1cccc(NC(=S)Nc2ccccn2)c1	-71*
CC(=O)Nc1ccc(Nc2nc(C)c([N+](=O)[O-])c(N(C)c3ccccc3)n2)cc1	86
O=C(CCc1nnc(-c2ccsc2)o1)N1CCc2c(Cl)cccc2C1	-65*
COc1cccc(NC(=S)/C(=C(\[O-])c2ccc(OC(F)F)cc2)[n+]2ccccc2)c1	-66*
Cc1noc(N)c1C(=O)Nc1ccc(C(C)(C)C)cc1	-106*
C/C(=N/Nc1ccnc2cc(Cl)ccc12)c1ccc(O)cc1	-118*
CC(C)(C)CC(=O)Nc1nnc(CCc2ccccc2)s1	-113*
CC(C)c1cc(C(C)C)c(S(=O)(=O)N2c3ccccc3[C@]3(Br)C[C@H]4C(=O)N[C@@H](Cc5ccccc5)C(=O)N4[C@H]23)c(C(C)C)c1	65
C/C(O)=C(\N=Nc1cc(C)ccc1O)C(N)=O	-65*
COc1ccc2nc(NC(=O)C3COc4ccccc4O3)sc2c1 (stereo not drawn)	-80*
Cc1cccn2cc(-c3ccccc3)nc12	-152*
CC(=O)c1cccc(NC(=S)NC(=O)c2cccc(C)c2)c1	-145*
COc1ccccc1C(=O)Nc1ccc(N2CCCCC2)cc1	-66*
O=[N+]([O-])c1cccc(/C=C/c2nc3ccc([N+](=O)[O-])cc3[nH]2)c1	-152*
O=C(/C=C/c1cccc(Br)c1)c1ccc2c(c1)OCO2	-72*
COc1ccccc1C(=O)O/N=C(\N)c1ccccc1Cl	-139*
Cc1nn(Cc2cccc(F)c2)c(C)c1NC(=O)c1ccc(COc2ccccc2Cl)cc1	69
Cc1cccc(SCC(=O)Nc2ccc3c(c2)OCCO3)c1	-117*
COCCC1CCCCN1C(=O)c1ccc2nc(Cc3ccccc3F)oc2c1 (stereo not drawn)	-131*
O=C(Cc1ccc(N2CCNC2=O)cc1)N1CCCC(Nc2cccc(F)c2)C1 (stereo not drawn)	64
O=C(Nc1ccc(NC(=O)C2CCCCC2)nc1)c1ccco1	-101*
NCCOc1ccc(C23CC4CC(CC(C4)C2)C3)cc1	81
Nc1ccccc1SCc1csc(-c2ccc(Cl)cc2)n1	-72*
Cc1ccc2oc(-c3ccc(C)c(NC(=O)Cc4cccs4)c3)nc2c1	-142*
O=C(Nc1ccc2c(c1)OCO2)c1c(F)cccc1F	-125*
SMILES	aSyn UTR act
Cc1cccc(C(=O)O/N=C(\N)c2ccccn2)c1	70
O=C(Nc1ccc2c(c1)oc1ccccc12)N1CCOCC1	-140*
CCCc1ccc(-c2cc(C(=O)NCCc3ccc(S(N)(=O)=O)cc3)c3ccccc3n2)cc1	-115*
O=C(Nc1ccc2nccnc2c1)c1cnccn1	-79*
C=CCOc1ccc(C(=O)Nc2ccc(OCC)cc2)cc1	-70*
O=C(CSc1nnnn1-c1ccccc1)NC(=O)Nc1ccc2c(c1)OCCO2	-86*
COc1cc2c(cc1OC)CN(c1ccc(C(F)(F)F)cn1)CC2	-157*
CC(C)C(=O)Nc1ccc2nn(-c3ccc(F)cc3)nc2c1	-71*
O=C(Nc1ccc2c(c1)CCC2)c1ccc(Cl)nc1	-156*
O=[N+]([O-])c1cc(-c2cnc3ccccc3n2)ccc1Cl	-93*
CC(C)C[C@H](NC(=O)c1nc[nH]c1C(=O)N[C@@H](CC(C)C)C(=O)OC(C)(C)C)C(=O)OCc1ccccc1	61
C/C(=N\Nc1cccc(C(=O)O)c1)c1cc2ccccc2o1	-66*
Fc1ccc2c(Cl)c(-c3nnc(-c4cccs4)o3)sc2c1	-178*
